Only some compounds are listed: those with a hit (about 1.6% of all), similar ones and a draw of the others.
KCNQ2 block: blocks the rat KCNQ2 potassium channel; AID 2156; B-score at 10 µM; O88943; 1.1% of 310,000 active; CHO-K1 KCNQ2, FluxOR thallium flux, 20 min; hits give low values;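 active = fluorescence ratio B-score at most minus 3 library SDs, with starting brightness B-score within 2 library SDs, cut at about -5.5 in these data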
Target sequence (O88943 whole entry, looked up): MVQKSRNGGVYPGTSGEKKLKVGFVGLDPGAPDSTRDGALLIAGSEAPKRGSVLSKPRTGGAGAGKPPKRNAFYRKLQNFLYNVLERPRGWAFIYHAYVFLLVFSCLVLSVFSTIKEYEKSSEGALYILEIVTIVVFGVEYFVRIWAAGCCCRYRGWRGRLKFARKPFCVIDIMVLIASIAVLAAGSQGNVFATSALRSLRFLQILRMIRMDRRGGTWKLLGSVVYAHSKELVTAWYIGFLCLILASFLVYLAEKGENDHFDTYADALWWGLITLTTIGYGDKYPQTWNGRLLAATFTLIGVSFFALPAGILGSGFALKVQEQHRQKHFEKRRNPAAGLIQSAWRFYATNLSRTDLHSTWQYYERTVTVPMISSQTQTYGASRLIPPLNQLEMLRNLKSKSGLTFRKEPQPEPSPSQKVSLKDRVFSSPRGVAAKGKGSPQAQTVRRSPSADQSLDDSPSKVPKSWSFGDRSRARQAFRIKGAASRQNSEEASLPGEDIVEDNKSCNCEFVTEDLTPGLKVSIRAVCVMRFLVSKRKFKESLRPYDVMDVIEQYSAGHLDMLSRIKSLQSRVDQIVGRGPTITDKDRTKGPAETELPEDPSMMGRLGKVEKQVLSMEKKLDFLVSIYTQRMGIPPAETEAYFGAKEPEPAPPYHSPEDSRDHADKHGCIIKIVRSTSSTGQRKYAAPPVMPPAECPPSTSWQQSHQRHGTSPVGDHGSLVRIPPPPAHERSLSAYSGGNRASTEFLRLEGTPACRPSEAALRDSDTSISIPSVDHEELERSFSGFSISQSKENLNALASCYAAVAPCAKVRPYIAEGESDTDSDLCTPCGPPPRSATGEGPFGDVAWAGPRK
KCNQ2 pot: enhances the rat KCNQ2 potassium channel; 0.54% of 310,000 active; AID 2239; O88943; CHO-K1 KCNQ2, FluxOR thallium flux fluorescence; hits give high values; B-score at 10 µM;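 active = fluorescence ratio B-score at least 3 SD of library B-scores, with initial fluorescence B-score within 3 of them, cut at about 5.3 in these data; same plate scores as AID 2156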;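 also: B-score of peak minus minimum over baseline fluorescence ratio after K+ and Tl+ stimulus; positive B-score means potentiation of KCNQ2 with more thallium influx and brighter signal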
KCNQ2 inh conf: rat KCNQ2 channel inhibition, confirmatory screen. shares compounds with KCNQ2 block. KCNQ2-expressing cells, thallium flux; hits give low values. activity change, negative = inhibition, % at 10 µM. 57% of 1,000 active. AID 493025
KCNQ1 spec: KCNQ2 inhibitor that also affects human KCNQ1 channel; shares compounds with KCNQ2 block; KCNQ1-expressing cells, FluxOR thallium flux fluorescence; hits give low values; activity change, negative = inhibition, % at 10 µM; 15% of 1,000 active; AID 493026;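 active = activity change at least 3 SD of negative controls below their mean in both duplicate wells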;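 also: CHO cells stably transfected with KCNQ1 and depolarized by potassium stimulus; peak minus minimum fluorescence over baseline after thallium addition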
CHO Tl ctr: counter-screen for KCNQ2 inhibitors: effect in parental CHO cells; thallium flux counter-screen; hits give low values; shares compounds with KCNQ2 block; activity change, % at 10 µM; 14% of 1,000 active
KCNQ2 inh confirm: rat KCNQ2 inhibition confirmed by electrophysiology; shares compounds with KCNQ2 block; KCNQ2-expressing cells, automated patch clamp current; 49% of 550 active; calls only at 10 µM
Large screens that a line does not name were inactive (follow-up assays come after a bar, where shown). Unless noted, no rule for the calls is given here.

CSc1nnc(COc2ccc(C)cc2)n1N	none
O=C(c1ccco1)N(CCC(c1ccccc1)c1ccco1)Cc1ccccc1 (configuration not stated)	KCNQ2 block -7.7 | KCNQ2 inh conf -26% | KCNQ1 spec inactive | CHO Tl ctr inactive | KCNQ2 inh confirm active
Cc1cccc(-c2cc3nc(-c4ccccc4)cc(N4CCC5(CC4)OCCO5)n3n2)c1	KCNQ2 block -8.1 | KCNQ2 inh conf -30% | KCNQ1 spec inactive | CHO Tl ctr inactive | KCNQ2 inh confirm inactive
O=c1c2ccccc2nc(SCc2nnc(-c3ccccc3Br)o2)n1-c1ccccc1	none (no result: KCNQ2 pot)
CCC(CC)C(=O)N(CCc1ccc(OC)cc1)Cc1nc2ccccc2c(=O)[nH]1	KCNQ2 block -9.49 | KCNQ2 inh conf -29.5% | KCNQ1 spec inactive | CHO Tl ctr inactive | KCNQ2 inh confirm active
O=C(O)Cn1cc(C(=O)C2CC2)c2ccccc21	none
CS(=O)(=O)c1ccc(C(=O)OCC(=O)N2CCCc3ccccc32)cc1	none (no result: KCNQ2 pot)
COc1ccc(Cl)cc1C(=O)NC(=S)Nc1ccccc1N1CCOCC1	KCNQ2 block -11.7 | KCNQ2 inh conf -28.0% | KCNQ1 spec inactive | CHO Tl ctr inactive | KCNQ2 inh confirm active
COC(=O)C(Cc1ccccc1)NCC(=O)Nc1cccc(Cl)c1C (configuration not stated)	KCNQ2 block -8.2 | KCNQ2 inh conf -36% | KCNQ1 spec inactive | CHO Tl ctr inactive | KCNQ2 inh confirm active
Cc1cc(Cl)cc(C)c1OCCNCc1ccccc1	KCNQ2 block -6.92 | KCNQ2 inh conf inactive | KCNQ1 spec inactive | CHO Tl ctr inactive
CCOc1[nH]n(-c2ccccc2)c(=O)c1C=Nc1ccc(OC)cc1	none
CCOCCCn1c(SC(C(=O)Nc2cc(C)ccc2C)c2ccccc2)nnc1-c1ccc(Cl)cc1 (configuration not stated)	KCNQ2 block -9.58 | KCNQ2 inh conf -23.5% | KCNQ1 spec inactive | CHO Tl ctr inactive | KCNQ2 inh confirm active
O=S(=O)(c1cccc(C(F)(F)F)c1)N1CCN(C(=S)NC2CC2)CC1	none (no result: KCNQ2 pot)
COc1ccc(CCNCC(O)Cn2c3ccccc3c3ccccc32)cc1OC (configuration not stated)	KCNQ2 block -7 | KCNQ2 inh conf -24% | KCNQ1 spec inactive | CHO Tl ctr inactive | KCNQ2 inh confirm inactive
Cc1nc2ccccc2c(=O)n1/N=C/c1cn(-c2ccccc2)nc1-c1cccs1	KCNQ2 block -9.1 | KCNQ2 inh conf -36% | KCNQ1 spec inactive | CHO Tl ctr inactive | KCNQ2 inh confirm inactive
O=C(O)CCc1ccc(-c2ccc(F)cc2)n1CC(=O)O	none (no result: KCNQ2 pot)
Fc1ccc(C2=Nn3c(Cc4ccccc4)nnc3SC2)cc1	none
C=CCNC(=O)/C(C#N)=C/c1ccc(C(=O)O)cc1	none
O=C(Nn1c(SCc2cccc([N+](=O)[O-])c2)nc2ccccc2c1=O)c1ccccc1	KCNQ2 block -8.92 | KCNQ2 inh conf -37.5% | KCNQ1 spec -40.5% | CHO Tl ctr -32.5% | KCNQ2 inh confirm active
O=[N+]([O-])c1ccc2c(c1)nc1n2CCSC1	none (no result: KCNQ2 pot)
O=C(OCc1ccc(C(=O)c2ccccc2)cc1)c1cccc(-c2nnc(-c3ccccc3)o2)c1	none (no result: KCNQ2 pot)
COc1ccc2nc3oc(C(=O)N4CCN(c5cccc(C(F)(F)F)c5)CC4)cc3cc2c1	none (no result: KCNQ2 pot)
CC(NC(=O)Nc1ccc(Cl)cc1)c1ccccc1 (configuration not stated)	none (no result: KCNQ2 pot)
CCOC(=O)c1c(NC(=O)c2ccccc2N(C)S(=O)(=O)c2ccccc2)sc2c1CCCC2	none (no result: KCNQ2 pot)
O=C(NC1=C(Nc2ccc(Cl)cc2)C(=O)c2ccccc2C1=O)c1ccccc1	none (no result: KCNQ2 pot)
O=C(NCc1ccco1)c1ccc(-c2ccccc2Cl)o1	KCNQ2 block -7.1 | KCNQ2 inh conf inactive | KCNQ1 spec inactive | CHO Tl ctr inactive
CC(=O)C(N=Nc1ccccc1)(Sc1nnc(-c2ccccc2)n1-c1ccccc1)C(=O)Nc1ccccc1 (configuration not stated)	none (no result: KCNQ2 pot)
Cc1ccc2c(Cl)c(C(=O)Nc3cccnc3)sc2c1	none
CCOC(=O)C1=C(N)Oc2ccc3ccccc3c2C1c1ccc(O)c(OC)c1 (configuration not stated)	none (no result: KCNQ2 pot)
O=C(CSc1nc2ccccc2c(=O)n1NC(=O)c1ccccc1)c1ccc(Cl)cc1	KCNQ2 block -10.2 | KCNQ2 inh conf -30.0% | KCNQ1 spec inactive | CHO Tl ctr inactive | KCNQ2 inh confirm active
COc1ccc(/C=C(/C(=O)c2cccs2)N2C=CC=CC2=C(C#N)C#N)cc1	KCNQ2 block -7.9 | KCNQ2 inh conf -42% | KCNQ1 spec inactive | CHO Tl ctr inactive | KCNQ2 inh confirm inactive
Cc1nn(C)c(C(=O)Sc2ccccc2)c1[N+](=O)[O-]	KCNQ2 block -7.89 | KCNQ2 inh conf -33.0% | KCNQ1 spec inactive | CHO Tl ctr inactive | KCNQ2 inh confirm inactive
CC(C)(C)OC(=O)NCCc1nnc(SCc2c(Cl)cccc2Cl)o1	none (no result: KCNQ2 pot)
CCC1=NN(C(=O)c2ccc([N+](=O)[O-])cc2)C(O)(c2ccccc2)C1 (configuration not stated)	none
Cc1ccc(S(=O)(=O)NCCc2ccccc2)cc1	none (no result: KCNQ2 pot)
CC1CCN(CCCn2c(SCC(=O)Nc3ccccc3Cl)nc3ccccc3c2=O)CC1	none (no result: KCNQ2 pot)
c1cc2c(cc1C1CCCCC1)c1c3n2CCCNC3CCC1 (configuration not stated)	KCNQ2 block -11.8 | KCNQ2 inh conf -34.0% | KCNQ1 spec inactive | CHO Tl ctr inactive | KCNQ2 inh confirm inactive
CC(=O)c1sc(NC(=O)C2CSC3(C)CCC(=O)N23)nc1-c1ccccc1 (configuration not stated)	none (no result: KCNQ2 pot)
O=C(/C=C/c1ccccc1)N(c1ccccn1)C1CCCCC1	none (no result: KCNQ2 pot)
O=C(NCc1ccccc1)c1ccc2c(=O)n(CC3CCCO3)c(=S)[nH]c2c1 (configuration not stated)	none (no result: KCNQ2 pot)
CN(C(=O)COc1ccc(Cl)cc1Br)C1CCCCC1	KCNQ2 block -7.75 | KCNQ2 inh conf -30.5% | KCNQ1 spec inactive | CHO Tl ctr inactive | KCNQ2 inh confirm active
COc1ccccc1C(O)(C(=O)NNc1ccccc1C)c1ccccc1OC	none (no result: KCNQ2 pot)
CC(=O)c1cccc(N2Cc3ccccc3C2=NC(=O)CCl)c1	none (no result: KCNQ2 pot)
O=C(Cc1c(F)cccc1Cl)NCCc1c[nH]c2ccccc12	none (no result: KCNQ2 pot)
Nn1c(SCc2csc(-c3ccccc3)n2)nnc1-c1cccs1	none
COc1cccc(NC(=O)C(NCC2CCCCC2)c2ccccc2)c1 (configuration not stated)	KCNQ2 block -10 | KCNQ2 inh conf -28% | KCNQ1 spec inactive | CHO Tl ctr inactive | KCNQ2 inh confirm active
Nc1ccc(C#Cc2ccc3c(=O)c4ccccc4oc3c2)cc1	none
CC(C)(C)NC(=O)NC(=O)CN1CCN(S(=O)(=O)c2ccccc2)CC1	none (no result: KCNQ2 pot)
CSCCC(NC(=O)c1ccccc1Br)C(=O)N1CCCCCCC1 (configuration not stated)	KCNQ2 block -9.6 | KCNQ2 inh conf -29% | KCNQ1 spec inactive | CHO Tl ctr inactive | KCNQ2 inh confirm active
C/C(CS(=O)(=O)c1ccc(Cl)c(Cl)c1)=N/NC(N)=S	none (no result: KCNQ2 pot)
O=C(Cc1ccccc1)NNC(=O)Cc1ccccc1	none (no result: KCNQ2 pot)

Screening data deposited in PubChem by Johns Hopkins Ion Channel Center.
